# Measurements as given in the supplement of paper PMC11417369.
# The full ranking holds about 25,000 sequences; the median of “ln(normalized median fluorescence intensity)” is about 7.1, and the highest 2% start at about 10. The full list was thinned out, with the highest values kept by preference.
# Tested on: PfSIP2 AP2 domain 1 (GST-tagged)
# Assay: gcPBM binding intensity (ln(normalized median fluorescence intensity)); higher = stronger DNA binding
# How it was run: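 Binding intensity is defined as the maximum Masliner-normalised natural-log median intensity across replicate spots for either probe orientation. It was measured on an Agilent 4 × 180k array of primer-extended double-stranded 36-bp intergenic genomic probes and negative controls, to which GST-tagged P. falciparum DNA-binding domains made in E. coli were applied for 1 h in 1× PBS with 1% milk, 0.2 mg/ml BSA, 0.5% salmon testes DNA and 0.03% Triton X-100. Detection was by Alexa488 anti-GST antibody and scanning at 488 nm.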
row,Sequence,gcPBM binding intensity (ln)
1,TATATTTGAAATATATGTACTTATAATACAGTTTAA [XGTACX_site8039],6.94
2,ATATATTTATTAAGGTGTACAAAAATTATGTTGCAT [XGTACX_site7546],7.16
3,AAAAAAAAAAAAAACACACACATGCACATCATATTA [CACACA_site4467],7.43
4,TACATAAATTTTAATACATGCAAATAAAATATATAA [TGCATGCA_site131],6.94
5,TTTTTTTTTAAGTTTGCACACATGGAAGACAAAAAT [CACACA_site2505],7.96
6,TATGGTATATACAACACACACACATATGTATATATA [CACACA_site927],7.14
7,TCCCTGATGTTATTTAATATACCATAAAAAAAAAAA [CACACA_negctrl_site1472],7.22
8,TGTGCACGTTCTGTGACACACATTTAAATGTGCTTA [CACACA_site176],10.7
9,CTACCTTTAATATATACACACACATAAAAAAAATAT [CACACA_site8548],7.44
10,ACATTAACATTGTTGGTGCAAAATTAATATGTTTTT [GTGCAC_site9673],9.77
11,CGAGCAAGACGGGGTGCACACAAACTAATATGCCGA [CACACA_site7936],12.1
12,GTGTTAATTTTAAATTGTACAAAATTTATATGATTT [XGTACX_site348],7.19
13,TTTTTTTAAATATACACACACATTTATACAGATATA [CACACA_site5811],7.12
14,GAAAAATTAAAAATAACACACACATATATATATTTA [CACACA_site8896],6.98
15,TATATATATATATATATATATATGTATGTGCATTTA [TGCATGCA_negctrl_site53],9.08
16,ATAAATGAACAAGTGGCACACACACCGTATAACTAA [CACACA_site9047],6.91
17,ATAAAAAAAAAATAATGTACTTATATATATATATAT [XGTACX_site8282],9.32
18,TATTATATTTTTATTTGTACGTAAAATTAAGTTATG [XGTACX_site2405],7.14
19,ATATATATATATGTAGTGCATTTTATATATAATATT,9.01
20,TAATATGAAAAGTGTACACACGCACAGACAAAAAAA [CACACA_site5594],7.33
21,AAAAAATAAAAAATATGTACACATTCAAAATTTTAC [XGTACX_site8479],6.91
22,AAAAAGAATAAATAAATAAATAAATATATATATATA [GTGCAC_negctrl_site584],9.47
23,TTTTTTTTTATAAGGTGTACGTAAAATGTGTAGGTC [XGTACX_site3585],8.36

row,Sequence,gcPBM binding intensity (ln)
1,TATTTGTTTGAATTTTTTTTTTTTTTTTTTTATGTG [CACACA_negctrl_site966],6.78
2,GATGAAAATAGAAATACACACTAAAAAATAAAATTA [CACACA_site4764],6.75
3,GTATATGAGAAAAAAAGTACATGCACAAAATGTATA [XGTACX_site6441],7.42
4,TTTATATACACACAGAAGAACAGAAATATTATATAT [TGCATGCA_negctrl_site483],7.2
5,ATATATAAAAATTAGGTGCATTAAATTAAAATATAT,10.3
6,TATAAATATACAAACACACATACAAACATATATATA [CACACA_site1120],7.27
7,AAATGAAAAATAAGGAAAAAAAAAAAAAAAAAAAAA [CACACA_negctrl_site1715],6.88
8,TTTTTTTTTTTGTGGGTGCGTTTATAAAAACAGGAA,11.1
9,TTTAAAATACAGAAGGTGCATTTAACATATTTGTAT,10.6
10,AATAAATAAATATATATATATATATAATATCATAAA [CACACA_negctrl_site337],7.29
11,TTTATTAATAAAAAGGTGCAATCAGGAAAAATTATC [GTGCAC_site9626],10.8
12,TGTTTATTTTTTTTATGTACTTATTTTTTATTGCAT [XGTACX_site719],7.61
13,ATGCATAAAAGAAATACACACATAAATATATAAATA [CACACA_site2163],7.02
14,TGTTAAAAAATGGATGCACACATTAAATAAAAAGTA [CACACA_site1660],8.9
15,TTTTAAAAAAATAAAAAATAATAAAAAAAATAAAAA [CACACA_negctrl_site1693],6.76
16,AAGGAAAACAATAGGTGTACCAAACGTCCTAGGAAC [XGTACX_site5732],6.7
17,ATATATTCCATAAAGGTGCTGTTAACGTGTCAACGT [GTGCAC_site9402],7.84
18,TATTTTATCATTTGCACACGCACACCCACATAAAAA [CACACA_site354],8.03
19,TTCTTTTTTTTTAAAACAAACAAACAAACAAACAAA [CACACA_negctrl_site832],7.06
20,TAAATTATATTATGCACACTTAAAAATATATTTAAC [CACACA_site3512],9.01
21,ATTACATACGAGCACACGTAAAAGTATAATATAAAA [GTGCAC_negctrl_site446],6.94
22,TTCTATATTATATATGCATGTGTTATTCTTATTTTC [TGCATGCA_site92],7.15
23,AATTGAGAAGTGTGTTGTACATAATGGCACATACCT [XGTACX_site1370],7.22

row,Sequence,gcPBM binding intensity (ln)
1,TTTGGAATATTAATTGTGCACTTAAAAAGTTAATTA,10
2,GATTTTTAAAATATCACACATAAAAAAAAAAAAAAA [CACACA_site5516],6.96
3,ATGTTTTGTAAAATGATTAAATATTAAGATTCAATA [CACACA_negctrl_site1743],6.7
4,ATGAGTGCACAAATATATATATATATATATATATAT [CACACA_negctrl_site404],11.6
5,ACTCTATACATCTAATGTACATGGAAAAAAAAATTC [XGTACX_site733],7.28
6,TAGGGATTATACCACACACACATACACATAAATATA [CACACA_site3178],7.08
7,TATTTCACTTTTTGTCTGCACTAAAATTTTATGGTA,7.74
8,ATTATACACGCGCGCACACACAACAAAAAAAAAAAA [CACACA_site7630],7.59
9,TTTTAAGGTGTGAAGGTGCAAAAAGGTAAATAGGAA,10.8
10,AATTATATGAAATAAACACACATATGCAATATTGCA [CACACA_site6988],6.98
11,AAAATGGTTTATAAATGTACATATATTATATATAAC [XGTACX_site7959],7.03
12,AAATATAATATATGCACACATACATACAGATATATA [CACACA_site4235],7.09
13,TATAACTTTTATAGGTGTACCCAATATTATATATAG [XGTACX_site7673],6.97
14,TGTGCACATAATTAGTGTACATTTTTTATTTAGACA [XGTACX_site317],10.9
15,GTGATGGTACAATATACACACTTAAAAAAAAAAAAT [CACACA_site5360],7.17
16,TATAAGAGGATATATACACACAAAAATATGTACAGT [CACACA_site6885],7.07
17,AAATAGTTGTTATGGGTGCAAACCACATATATATAA [GTGCAC_site9428],11
18,TATAAATATACAAAGGTGCATAAAAAGTTATGTTTT [GTGCAC_site9832],10.4
19,TAATGATAAATACATACACACAAAAAATGATATATA [CACACA_site7258],6.86
20,ATTAAAAAAAAAGAGCGTACAAATAATTACTTCTTT [XGTACX_site8262],6.83
21,AATACGGCAAACATTAAAAAATATAATAACAATAAA [CACACA_negctrl_site868],6.96
22,TTTAAAAAATGTTATATTATATAATTAAAAAAAAAA [CACACA_negctrl_site1509],6.63
23,GAAAGAAGCATAAATGTACACACATATTTATATATT [CACACA_site8368],7.04

row,Sequence,gcPBM binding intensity (ln)
1,TTATTTTAATAACCTACACACATTTTGTATATTTTA [CACACA_site4000],6.81
2,TTAAAGTTACATTCGACACACACATAACAACTAAAT [CACACA_site9130],7.1
3,AAAGGTTCACATTATATAGTTATGTAATATATATGT [CACACA_negctrl_site542],6.84
4,CTTTGTAGTATATTAACACACAACTGTTTATAATAT [CACACA_site6038],7.05
5,TAAAGATGAAATATCACACATATATAAATATATAAA [CACACA_site4580],6.69
6,CATATATATTTTATATGTACATATATATTTTATATA [XGTACX_site8665],7.03
7,CCATTTTAAATATGCACACAGATGCACTAACACATT [CACACA_site5099],10.5
8,GTATGTAATATTTTAGTGCAAAAAAAAAAAAAAAAA [GTGCAC_site9790],8.3
9,TATGAGAAAAAAAGTACATGCACAAAATGTATATGT [TGCATGCA_site789],7.3
10,ATATGAAACATGAAGGTGCATAATGTGTATATTTAT,10.8
11,ATATATAACGTGCACACACACATTTACGTATGAATA [CACACA_site6948],10.4
12,TAAAATTTTATAAAGGAACACACATTTTTTTTTTTT [CACACA_site8740],6.87
13,AATAAGTAACAAAATACACACATATAGGTAATTATA [CACACA_site6949],6.83
14,ATCATATTTATGTTGGTGCATTATGCATGGATTTTA [GTGCAC_site9795],9.92
15,GTATAGTACAAATAAGTGCATATAAAAGAAATACAG,8.56
16,GCTGAAAGGATAAAGGTGCATATTTTTTAAAAAATT [GTGCAC_site9487],11.2
17,ATATTATATTGGATGTTGCACTTAACAAAAGGATAT [GTGCAC_site9478],8.76
18,AACACATAATAAAATTGTACCCAACATTTCTTTTGA [XGTACX_site8061],6.96
19,CAAATAATATTATGAAGTACTTCAAATTTTGAAAGA [XGTACX_site2530],6.98
20,AAAATAAAAAAAATAAATAAAAAAAATAATAATAAA [CACACA_negctrl_site563],6.55
21,ACAATATTTTTTTATAAACACACATATATATAAATA [CACACA_site9175],7.18
